Reference: PubChem BioAssay (NCI)
Compounds without any hit were thinned out: in the full panel of roughly 83,000, 20% have a hit.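 Treatment: one concentration, 48 hours, 96-well format. Scoring: percent growth, with anything below 10 considered active.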 Values without a mark were called inactive. Activity calls are given as the source filed them.

Experiments:
Assay in all cases: NCI-60 one-dose screen, 48 h (100 = growth as untreated, 0 = no growth, -100 = all killed)
Details in all cases: 10 µM unless noted
NCI-H23 lung = test system: NCI-H23 lung
NCI-H226 lung = test system: NCI-H226 lung
HOP-62 NSCLC = test system: HOP-62 NSCLC
NCI-H460 lung = test system: NCI-H460 lung
HOP-92 NSCLC = test system: HOP-92 NSCLC
NCI-H522 lung = test system: NCI-H522 lung
A549/ATCC NSCLC = test system: A549/ATCC NSCLC
786-0 renal = test system: 786-0 renal
COLO 205 colon = test system: COLO 205 colon
NCI-H322M lung = test system: NCI-H322M lung

| SMILES | growth (NCI-H23 lung) | growth (NCI-H226 lung) | growth (HOP-62 NSCLC) | growth (NCI-H460 lung) | growth (HOP-92 NSCLC) | growth (NCI-H522 lung) | growth (A549/ATCC NSCLC) | growth (786-0 renal) | growth (COLO 205 colon) | growth (NCI-H322M lung) [%] |
| --- | --- | --- | --- | --- | --- | --- | --- | --- | --- | --- |
| C#C[C@]1(O)CC[C@H]2[C@@H]3CC=C4c5sc(C6CC6)nc5CC[C@]4(C)[C@H]3CC[C@@]21C | 86.4% | 94.6% | 100% | 82.2% | 120% | 81.6% | 72.5% | 51.2% | 119% |  |
| CCN(CC)CCN1C(=O)c2c(c3c4cc(Br)ccc4[nH]c3c3ccc4ccccc4c23)C1=O | -81.8% (active) | 60.8% | -66.9% (active) | -65.8% (active) | -65.1% (active) | -41.9% (active) | -80.1% (active) | -85.9% (active) | -3.78% (active) |  |
| COc1ccc(CCN2C(=O)/C(=C/c3nc(CO)cs3)SC2=S)cc1 | 86.7% | 101% | 82.8% | 102% | 27.7% | 35.9% | 95.3% | 27.9% | 102% |  |
| Oc1ccc(CSc2nnc(-c3ccc(Br)cc3)o2)c2cccnc12 | 38.3% | 61.5% | 21.9% | 10.8% | 5.88% (active) | 29.4% | 29.8% | 39.9% | 100% |  |
| O=C1c2c(c3c4cc(O)ccc4oc3c3[nH]c4ccccc4c23)C(=O)N1O | 2.57% (active) | 63.6% | -25.6% (active) | -6.86% (active) | -8.01% (active) | -5.7% (active) | 43.5% | 2.62% (active) | 61.5% |  |
| COc1cccc(/C=C/C(=O)c2ccc(NC(=O)COc3cccc4cccnc34)cc2)c1 | 99.3% | 93.9% | 112% | 101% | 107% | 90.2% | 95.2% | 96.8% | 105% |  |
| CS(=O)(=O)c1nccc(-c2c(-c3ccc(F)c(OCCc4ccc(F)cc4)c3)nc3sccn23)n1 | 10.7% | 78.1% | 15.1% | -56% (active) | -26.3% (active) | -74.5% (active) | 83.5% | 87.3% | 86.9% |  |
| CSc1nccc(-c2c(-c3ccc(F)c(OCc4ccc(F)cc4)c3)nc3sccn23)n1 | 60.2% | 76.6% | 104% | 89.8% | 54.5% | 66.7% | 78.7% | 74.4% | 83.8% |  |
| CN1CCN(Cc2ccc(NC(=O)c3cncc(C#Cc4cnc5ccc(O[C@H]6CCOC6)nn45)c3)cc2C(F)(F)F)CC1 | -53.5% (active) | -63.8% (active) | -77.7% (active) | -77.7% (active) | -38.3% (active) | -72.1% (active) | -87.7% (active) | -89.7% (active) | -89.1% (active) |  |
| COc1ccc(-c2nc3cc(Cl)c(Cl)cc3n2CC(=O)N=Nc2c(O)[nH]c3ccc(Cl)cc23)cc1 | 21.2% | -8.97% (active) | 0.657% (active) | 16.9% | -28% (active) | 37.6% | 18.5% | 24.7% | -3.46% (active) |  |
| O=S(=O)(Nc1ccc(-n2cnc3cc(-c4ccc(O)cc4)ccc32)cc1)C1CC1 | 101% | 96.2% | 86.8% | 88.7% | 115% | 73.7% | 82.2% | 86.6% | 123% |  |
| O=C(CSc1nnc(-c2cccs2)n1-c1ccccc1)Nc1ccc(F)cc1 | 102% | 98.3% | 109% | 103% | 89.6% | 82.4% | 99.3% | 103% | 105% |  |
| COc1ccc(-c2nc(SCCC(C)C)nc(N/N=C\c3ccc(O)cc3)c2C#N)cc1 | 36.3% | 97.3% | 61.9% | 10.9% | 67.7% | 87.7% | 60.2% | 34% | 106% |  |
| CN1CCN(c2nc(-c3cnc4ccccc4n3)cc3ccccc23)CC1 | 90.9% | 99.9% | 95.9% | 41.3% | 17.3% | 86.9% | 75.9% | 56.4% | -65.2% (active) |  |
| O=C1Nc2cc(OC(F)(F)F)ccc2Oc2ccc(-c3ccnc(N4CC[C@H](O)C4)c3)cc21 | 27.6% | -8.84% (active) | 25.3% | -47.1% (active) | 45.7% | -28% (active) | 0.655% (active) | 6.88% (active) | -42% (active) |  |
| Clc1ccccc1/C=C/c1nn2c(-c3ccncc3)nnc2s1 | 99% | 91% | 108% | 102% | 103% | 101% | 106% | 96.9% | 115% |  |
| O=C(/C=C/c1cn(-c2ccccc2)nc1-c1ccc(Cl)cc1)c1cc2ccccc2oc1=O | 78.3% | 66.1% | 82.4% | 54.6% | 79.6% | 71% | 88.7% | 46% | 84.9% |  |
| C#CCOc1ccc(/C=N/Nc2nc(-c3cc4cc(Br)cc(Br)c4oc3=O)cs2)cc1 | 94.6% | 93.8% | 105% | 101% | 89.3% | 95% | 97% | 99.7% | 100% |  |
| CCCCCCNC(=O)Oc1ccc(/C(=C(\C)c2ccc(OC)cc2)c2ccc(OCCN(C)C)cc2)cc1 | 84.4% | 105% | 89.8% | 67.6% | 50.4% | 98% | 74.7% | 62.3% | 90.4% |  |
| N#Cc1c(NC(=O)c2ccccc2C(F)(F)F)sc2c1CCC(=O)C2 | 3.19% (active) |  | 33% | 13.5% | -36.7% (active) | -4.76% (active) | 75.4% | 28.7% | -18.2% (active) | 95.5 |
| ClC(Cl)c1nc(-c2cccs2)n2nc(-c3ccccc3)cc2n1 | 4.85% (active) | 82.6% | -6.27% (active) | -40.1% (active) | -27.7% (active) | 75.1% | -16.1% (active) | 40.2% | -40.7% (active) |  |
